PrPC surface inh: reduces human prion protein on the cell surface; cell surface PrPC, TR-FRET read-out; inhibition, % at 13.8 µM; 370,000 compounds, 0.43% hits; in the data active = inhibition above about 24%; also: 0% = median of the test wells and 100% = reference compound wells
RecA intein inh: Mtb RecA intein splicing inhibition; P9WHJ3; cell-free RecA intein splicing, fluorescence; inhibition, % (concentration not given with the values); 290,000 compounds, 0.75% hits; in the data active = inhibition above about 30%;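 also: 0% = vehicle wells and 100% = reference inhibitor control wells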
Target sequence (P9WHJ3 whole entry, looked up): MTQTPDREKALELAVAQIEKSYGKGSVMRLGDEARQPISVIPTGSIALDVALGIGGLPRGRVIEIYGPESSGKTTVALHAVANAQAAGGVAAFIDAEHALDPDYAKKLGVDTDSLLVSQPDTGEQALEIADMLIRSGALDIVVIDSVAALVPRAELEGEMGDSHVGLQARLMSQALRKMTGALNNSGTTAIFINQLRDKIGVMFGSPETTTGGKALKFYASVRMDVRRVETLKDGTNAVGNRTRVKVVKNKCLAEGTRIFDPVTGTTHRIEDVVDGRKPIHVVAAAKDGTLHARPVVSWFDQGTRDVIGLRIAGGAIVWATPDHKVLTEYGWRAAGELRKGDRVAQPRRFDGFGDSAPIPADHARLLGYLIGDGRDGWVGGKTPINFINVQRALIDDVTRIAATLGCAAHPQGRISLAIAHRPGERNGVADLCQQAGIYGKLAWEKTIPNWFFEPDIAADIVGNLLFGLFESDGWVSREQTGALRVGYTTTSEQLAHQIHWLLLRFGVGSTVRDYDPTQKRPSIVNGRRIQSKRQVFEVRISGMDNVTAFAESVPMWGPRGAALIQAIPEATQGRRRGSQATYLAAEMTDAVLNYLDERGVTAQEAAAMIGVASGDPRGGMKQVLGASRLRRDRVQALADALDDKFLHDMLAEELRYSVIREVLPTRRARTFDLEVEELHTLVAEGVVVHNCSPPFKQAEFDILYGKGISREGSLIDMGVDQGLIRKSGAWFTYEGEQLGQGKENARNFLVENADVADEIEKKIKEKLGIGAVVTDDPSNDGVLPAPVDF
FBA Mtb inh: Mtb fructose-bisphosphate aldolase inhibition | P9WQA3 | purified M. tuberculosis FBA, fluorescence read-out | inhibition, % at 1 µM | 360,000 compounds, 2.3% hits; in the data active = inhibition above about 27%;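 also: 0% = vehicle and 100% = reference inhibitor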
GDH-TPI inh: counter-screen for M. tuberculosis FBA inhibitors: GDH-TPI coupled enzymes. 360,000 compounds, 1.2% hits. inhibition, % at 4.8 µM. GDH-TPI coupled enzyme counterscreen, NADH absorbance; in the data active = inhibition above about 30%;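 also: 0% = DMSO wells and 100% = wells lacking the enzyme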
BJeLR lethal: kills HRASV12-expressing BJeLR cells; BJeLR (HRASV12) viability, CellTiter-Glo ATP luminescence, 48 h; inhibition, % (test concentration not listed); 300,000 compounds, 0.17% hits; AID 1554; in the data active = inhibition above about 50%
* = called active by the depositor; i = inactive; x = no result shown; + = active, no number. Sampled rows, rich in hits. Any-hit rate of the full collection: about 4.2%.

SMILES	PrPC surface inh	RecA intein inh	FBA Mtb inh	GDH-TPI inh	BJeLR lethal
COc1ccc(-c2ccc(-c3noc(-c4cccs4)n3)c(OC)n2)cc1	1	-6	16	23	7
CCS(=O)(=O)N1Cc2ccccc2CC1C(=O)OCC(=O)Nc1ccc(SC(F)F)cc1 (stereo not given)	2	7	2	7	-6
C[C@H]1COc2cccc(NCCO)c2S(=O)(=O)N1	12	x	x	x	x
O=C(NC(NC1CCS(=O)(=O)C1)C(=O)c1cccs1)c1ccccc1 (stereo not given)	-3	0	x	x	-11
Cc1c(CC(=O)N2CCN(C(=O)C3COc4ccccc4O3)CC2)c(=O)oc2cc(O)cc(O)c12 (stereo not given)	0	-106	177*	17	7
C=CCNC(=O)/C(C#N)=C\c1cc(Cl)c(O)c(OCC)c1	15	-2	-9	8	-1
CCCN1C=CC(=C/C=C(\C#N)C(=O)OCC)C=C1	x	-10	x	x	-12
CCCCCCC12C(=Cc3cc4c(cc31)OCCO4)c1cc(OC)c(OC)cc1C(CC(=O)NCc1ccccc1)N2C(=O)OC (stereo not given)	1	x	x	x	x
CCCCCc1ccc(NC(=O)O[C@@H]2CC[C@@]34CCCN3C(=O)CCC[C@H]4C2)cc1	-3	x	x	x	x
C=CCn1c(-c2ccc(S(=O)(=O)N3CCOCC3)cc2)csc1=Nc1ccccc1	0	4	-3	10	8
Oc1ccc(Cl)cc1CN1CCN(Cc2ccccc2)CC1	6	0	-12	63*	3
CSc1nc2nc(-c3ccccc3)cc(=O)n2[nH]1	-5	-2	0	7	11
C=CCNc1sc(C(=O)C(C)(C)C)c(N)c1C#N	-1	5	0	40*	-5
CCOc1cc(C(=S)N2CCOCC2)ccc1OC(=O)c1cc(OC)c(OC)c(OC)c1	-7	0	3	-6	23
CC1CC(=Cc2ccc([N+](=O)[O-])cc2)C(=O)O1 (stereo not given)	-28	x	-2	31*	x
CC1(C(=O)NCC2CC2)Cc2c(-c3ccccc3)ccnc2O1 (stereo not given)	-4	x	0	-6	x
CC[n+]1c(/C=C/N(C)c2ccccc2)oc2ccc(F)cc21	9	21	-1	42*	10
O=C(CCc1ccccc1)N[C@H]1[C@H](O)CCC[C@@]12C(=O)N(Cc1ccccc1)c1ccc(-c3ccccc3)cc12	-4	x	x	x	x
N#Cc1c(C(F)(F)F)cc(-c2ccccc2)[nH]c1=O	0	-13	+	0	-5
Cc1nn(-c2ccccc2)c2sc(C(=O)NCc3ccc(F)cc3)cc12	-2	x	x	x	x
Cc1ccc2c(c1)C1CS(=O)(=O)N(CCc3ccccc3)C(=O)N1C2 (stereo not given)	-4	x	x	x	x
O[C@H](COc1cc(F)cc(F)c1)CN1CCC(C(O)(c2ccccc2)c2ccccc2)CC1	-12	x	x	x	x
C=CCNC(=O)N1CCN(Cc2nc3ccccc3c(=O)[nH]2)CC1	0	x	x	x	x
Nc1ccc(Cl)cc1C(=O)OCC(=O)NC1CCS(=O)(=O)C1 (stereo not given)	-2	-1	90*	17	8
CC(NC(N)=O)C12CC3CC(CC(C3)C1)C2 (stereo not given)	0	2	1	-1	-7
SMILES	PrPC surface inh	RecA intein inh	FBA Mtb inh	GDH-TPI inh	BJeLR lethal
CNc1cncc(-c2cccc(C(=O)N(C)C)c2)n1	-9	x	+	19	x
CC(C)CNc1cccc2c1S(=O)(=O)N(Cc1cn(Cc3cccc(C(F)(F)F)c3)nn1)Cc1ccccc1O2	-7	x	x	x	x
O=C1c2ccccc2C(=O)c2cc(S(=O)(=O)Nc3ccccc3)ccc21	0	32*	-2	9	-18
O=C(N/N=C/C(Br)=C/c1ccccc1)c1cnccn1	-17	2	0	37*	9
Cc1cc2c(N)cccc2nn1	-18	60*	-6	15	1
CC(C)CNC(=O)OCc1cn(Cc2ccccc2Cl)nn1	0	x	x	x	x
Cc1cccc(-c2ccc(C=Nc3c(C)n(C)n(-c4ccccc4)c3=O)o2)c1	3	-3	3	37*	x
CCCCn1c(-c2ccccc2)nc2c(=O)n(C)c(=O)[nH]c21	0	2	196*	5	8
Cc1ccccc1CNC(=O)C1CCC(CNS(=O)(=O)c2cccc3cccnc23)CC1 (stereo not given)	4	x	x	x	x
Cc1c(C(=O)N/N=C/c2ccc(N3CCOCC3)cc2)nc2ccccn12	1	x	1	31*	-4
COc1cc(OC)cc(-c2c(C#Cc3ccsc3)c3cc(-c4ccc(OC)c(OC)c4)ccc3n2C)c1	1	x	19	44*	x
Cc1cn(C(=O)c2ccccc2)c(=S)n1-c1ccc(Cl)cc1	3	0	0	34*	5
COC(=O)[C@]12C[C@H](CC(=O)N3CCCCC3)C(=O)N(Cc3ccc4c(c3)OCO4)C1=C[C@H](C(C)(C)C)O[C@@H]2C	-4	x	x	x	x
COc1cc([C@H]2c3[nH]c4ccccc4c3C[C@H]3C(=O)N4[C@@H](c5cc(OC)c(OC)c(OC)c5)c5[nH]c6ccccc6c5C[C@H]4C(=O)N23)cc(OC)c1OC	x	-2	3	3	83*
CCn1c2ccccc2c2cc(C=Nn3c(-c4ccccn4)n[nH]c3=S)ccc21	6	x	x	x	x
Cc1noc(/C=C/N(C)C)c1S(=O)(=O)N1CCCC(C(=O)NC2CCCCC2)C1 (stereo not given)	0	3	-1	58*	10
Cc1cc(C)cc(Cn2ncc(Cl)c(Cl)c2=O)c1	4	56*	x	x	-1
C=CCN1C(=O)[C@@H](CC(=O)NCCC(C)C)[C@]2(C(=O)OCC)CCCCC/C=C/12	-5	x	x	x	x
O=C(CN1CCN(c2cccc(Cl)c2)CC1)c1ccc(O)cc1O	5	-2	1	31*	-1
CC(=O)c1cccc(N=c2scc(-c3ccc(S(=O)(=O)N4CCOCC4)cc3)n2CCO)c1	24*	6	0	4	7
O=C(Cn1cc(COc2c(F)c(F)c(Br)c(F)c2F)nn1)c1ccc(O)cc1	0	x	0	31*	x
CCOC(=O)C1CCN(C(=O)c2cc3c(=O)n4ccccc4nc3n2C)CC1	-5	-209	133*	16	8
CCOc1ccc(/C=N/NC(=S)Nc2c(C)cccc2C)cc1	17	0	2	32*	-2
Cc1ccccc1-n1c(O)c(/C=N/c2nccs2)c(=O)[nH]c1=O	12	-3	2	-4	-5
O=C(Cc1nc2ccccc2[nH]1)c1ccc(Cl)cc1	2	x	0	7	-2
SMILES	PrPC surface inh	RecA intein inh	FBA Mtb inh	GDH-TPI inh	BJeLR lethal
COc1nc2ccccc2nc1N1CC1	3	x	29*	x	x
CN(CCOC(=O)CSc1ccccc1)C1CN(Cc2cn(Cc3ccccc3F)nn2)S(=O)(=O)C1 (stereo not given)	4	x	x	x	x
CC(=O)Nc1cnc(-c2cccc(C(=O)N3CCOCC3)c2)cn1	5	x	9	-2	x
COc1ccc(C=NNC(=O)c2cc(-c3ccc(C)c(C)c3)n[nH]2)cc1OCc1ccccc1	13	x	x	x	x
O=C(CSc1nnc(-c2ccccc2)n1-c1ccccc1)Nc1cccc2ccccc12	7	x	x	x	x
COCCNC(=O)/C(C#N)=C/C=C/c1ccccc1[N+](=O)[O-]	2	12	-1	48*	0
